# Measurements: PubChem BioAssay AID588342 (National Center for Advancing Translational Sciences (NCATS), 2011)
# In all, about 360,000 compounds went through this assay and about 25,000 (6.9%) were called active. About 9% were inconclusive and are not listed. Calls come from the whole dose curve; as a rule, active = well fitted inhibition curve with a large enough effect; inconclusive = small, poorly fitted or top-dose-only effect; inactive = flat fitted curve, though single readings scatter. What follows is part of a selection rich in actives, with near analogues and random picks from the rest. A call without a number means that no potency is given here.
# Target: Luciferin 4-monooxygenase (Photinus pyralis) (UniProt P08659)
# Test: qHTS profiling assay for firefly luciferase inhibitor/activator using purifed enzyme and Km concentrations of substrates (counterscreen for miR-21 project); note: nearly all actives have a fitted effect of over 55% in size
# Settings: purified FLuc, luminescence inhibition; series mostly up to 57.5 µM
# Procedure, shortened: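 Biochemical qHTS of compounds, final roughly 60 µM downward over six points, against 10 nM purified firefly luciferase using Km concentrations of substrates (10 uM D-luciferin, 10 uM ATP) in Tris acetate pH 7.5 buffer; luminescence output.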
# Potency is the fitted concentration of half-maximal effect.
# Luciferin 4-monooxygenase (Photinus pyralis), sequence (P08659 whole entry, looked up): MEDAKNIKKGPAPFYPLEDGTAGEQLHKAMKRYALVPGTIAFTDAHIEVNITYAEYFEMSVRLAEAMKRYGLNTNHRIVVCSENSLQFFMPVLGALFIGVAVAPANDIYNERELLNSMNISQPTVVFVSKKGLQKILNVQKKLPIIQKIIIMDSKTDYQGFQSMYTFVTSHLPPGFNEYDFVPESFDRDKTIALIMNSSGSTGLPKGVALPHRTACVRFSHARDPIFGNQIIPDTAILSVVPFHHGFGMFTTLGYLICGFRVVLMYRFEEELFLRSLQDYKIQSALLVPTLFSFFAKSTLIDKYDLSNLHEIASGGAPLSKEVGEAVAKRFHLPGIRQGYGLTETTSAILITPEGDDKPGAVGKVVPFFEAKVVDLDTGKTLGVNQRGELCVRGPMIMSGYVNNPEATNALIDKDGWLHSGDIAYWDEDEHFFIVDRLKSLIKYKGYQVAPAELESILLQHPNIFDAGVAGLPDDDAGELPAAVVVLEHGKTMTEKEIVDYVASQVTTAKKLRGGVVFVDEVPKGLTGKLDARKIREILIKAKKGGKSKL
row,Compound,Potency
1,c1ccc(-c2noc(-c3cccs3)n2)nc1,3.01 µM (active)
2,CCOC(OCC)c1ccc(/C=C\c2nccc(N)n2)cc1,8.49 µM (active)
3,CN(C)S(=O)(=O)c1cccc(C(=O)OCC(=O)N2CCCC2=O)c1,inactive
4,Cc1cccc(OCCSc2nc3ccccc3n2CC(=O)N2CCCCC2)c1C,inactive
5,Cc1cccc(NC(=O)c2ccc(F)c(S(=O)(=O)N(C)C3CCCCC3)c2)c1,inactive
6,N#Cc1cccc(OC(=O)c2ccc3c(=O)n4c(nc3c2)CCC4)c1,inactive
7,O=C(COC(=O)CCCN1C(=O)c2cccc3cccc(c23)C1=O)NC1CCS(=O)(=O)C1 (stereo not drawn),inactive
8,CCc1cc2c(=O)c(-c3ccc(F)cc3)c(C(F)(F)F)oc2cc1OCC(=O)O,inactive
9,CN(C)/C=C1\C=C(c2ccccc2)OC1=O,inactive
10,COc1ccccc1CNC(=O)C(Cc1ccccc1)NS(=O)(=O)c1ccc2c(c1)oc(=O)n2C (stereo not drawn),inactive
11,Cc1cccc(C(=O)OCC(=O)Nc2ccc(F)cc2)c1,inactive
12,CCOC(=O)c1cnc(SCC(=O)Nc2ccccc2C(=O)OC)nc1N,inactive
13,O=C(CCNS(=O)(=O)c1ccccc1C(F)(F)F)Nc1ccncc1,inactive
14,CC(Sc1nncn1C)C(=O)Nc1ccccc1-c1ccccc1 (stereo not drawn),inactive
15,COCCNC(=O)c1cc(-c2cccc(Cl)c2)on1,inactive
16,COc1ccc(Cn2c(-c3ccc(Cl)cc3)c[n+]3ccccc23)cc1,19 µM (active)
17,O=C(Nc1ccccc1F)c1ccc2c(c1)OCO2,19 µM (active)
18,COc1ccccc1OCc1ccc(C(=O)N2CCN(C)CC2)o1,inactive
19,CN1CCN(CC(=O)Nc2sc3c(c2C#N)CCC(C(C)(C)C)C3)CC1 (stereo not drawn),inactive
20,N#CCC(=O)NC1CCC(CC2CCC(NC(=O)CC#N)CC2)CC1 (stereo not drawn),inactive
21,N#Cc1c(NC(=O)C2CC(Cl)=CCC2C(=O)O)sc2c1CCCCC2 (stereo not drawn),inactive
22,Cc1ccc(/C=C(\C#N)C(=O)Nc2cc(C)ccc2C)cc1,inactive
23,O=C(Nc1ccc2c(c1)OCCO2)c1ccc(Cl)c(S(=O)(=O)N2CCCCC2)c1,13.5 µM (active)
24,COCn1c(COc2ccccc2)nc2ccccc21,16.9 µM (active)
25,Cc1ccccc1CNC(=O)CSc1nnc(C)c2c(C)n(-c3ccccc3)nc12,inactive
26,O=c1cc(COc2cccc(C(F)(F)F)c2)nc2sc3c(n12)CCCC3,inactive

row,Compound,Potency
1,Cn1cc[n+](C)c1COc1ccc(C=O)cc1,inactive
2,O=C(Nc1cccc(NC(=O)c2ccco2)c1)c1cnccn1,inactive
3,CC(C)Cn1c(N)c(C(=O)COC(=O)C2CCCN2C(=O)c2cccs2)c(=O)n(C)c1=O (stereo not drawn),inactive
4,c1csc(-c2nc(-c3ccncc3)no2)c1,13.5 µM (active)
5,COc1cc(C(=O)NNC(=O)CN2C(=O)NC3(CCCC3)C2=O)cc(OC)c1OC,inactive
6,CCOC(=O)c1cnc2c(C)cc(Cl)cc2c1NCCc1ccc(OC)c(OC)c1,inactive
7,CCc1ccc(NC(=O)Cn2ncn3c(cc4ccccc43)c2=O)cc1,inactive
8,CCCN(CC(=O)Nc1ccccc1C)C(=O)c1ccc2[nH]c3c(c2c1)CC(C)CC3 (stereo not drawn),inactive
9,O=C(NCCOc1ccccc1Cl)C(=O)Nc1ccccc1,inactive
10,O=[N+]([O-])c1cc(S(=O)(=O)NCCc2ccccn2)ccc1Cl,inactive
11,O=C(Nc1ccc(Cl)cc1)Nc1ccc(Oc2cccnc2)nc1,inactive
12,CCOc1ccc(NC(=O)C(CC(C)C)N2Cc3ccccc3C2=O)cc1 (stereo not drawn),inactive
13,Cc1cccn2c(=O)c(/C=C3\SC(=S)N(CC(C)C)C3=O)c(NCCCOC(C)C)nc12,inactive
14,COc1ccccc1N1CCN(C(=O)c2c(-c3c(Cl)cccc3Cl)noc2C)CC1,inactive
15,CCn1nccc1C(=O)Nc1ccc(Cl)c(Cl)c1,21.3 µM (active)
16,CC(=O)C[C@@H](O)CC(=O)[C@H]1OC(=O)CCCCCCc2ccccc21,inactive
17,O=C(Nc1ccc2oc(-c3ccc(O)c(Br)c3)nc2c1)c1cc2ccccc2o1,inactive
18,CCOc1ccccc1NC(=O)CN1CCCN(Cc2cccc(Cl)c2)S1(=O)=O,inactive
19,Oc1cccc2ccc(/C=C/c3ccc(Br)s3)nc12,6.75 µM (active)
20,Clc1ccc(CSc2nncn3c2cc2occc23)cc1,inactive
21,O=C(COC(=O)CNC(=O)c1ccccc1F)NCC(F)(F)F,inactive
22,Cc1ccc(OCCCCc2c(C)n[nH]c2C)cc1,inactive
23,C#CC(C)(CC)NC(=O)Cn1nnc(-c2ccc(OCc3c(F)cccc3Cl)cc2)n1 (stereo not drawn),inactive
24,Cc1c(Cl)cccc1NC(=O)Cn1cc(C(=O)c2cccs2)c2ccccc21,inactive
25,C/C(=N\NC(=O)CNC(=O)C(c1ccccc1)c1ccccc1)c1ccc(C)cc1,inactive
26,O=C(COC(=O)CCc1nc2ccccc2c(=O)[nH]1)Nc1ccc(N2CCOCC2)cc1,inactive

row,Compound,Potency
1,CCOc1ccc(CNC(=O)c2cccc(Nc3nc4ccccc4n4nnnc34)c2)cc1OC,inactive
2,COc1ccc(NC(=O)CCN2CCN(CCO)CC2)cc1,inactive
3,CCOc1ccc(NC(=O)Nc2cc(C)ccc2OC)cc1,2.69 µM (active)
4,O=C(CSc1cccc[n+]1[O-])c1ccc(Cl)cc1,inactive
5,C=CC(=O)OCCOCCOCCOCCOC(=O)C=C,inactive
6,Oc1ccccc1-c1nc2ccc(Cl)cn2c1Nc1ccc2c(c1)OCCO2,inactive
7,Nc1ccc(N=Nc2ccccc2Cl)c(N)n1,6.01 µM (active)
8,COc1ccc(-c2cn3c(n2)sc2cc(C(=O)Nc4ccccc4F)ccc23)cc1,inactive
9,CC(=O)c1cnc(-c2ccccc2)s1,inactive
10,COc1cc(OC)cc(C(=O)Nc2ccc3nc(Nc4cccc(C(F)(F)F)c4)cc(C)c3c2)c1,inactive
11,Cc1ccc(Oc2nc(-c3ccccn3)nc3ccccc23)cc1,inactive
12,c1cc(-n2cnnn2)ccc1NC1=NCCC1,inactive
13,Cc1cccc(-n2c(C)cc(/C=N\NC(=O)c3cccs3)c2C)c1,1.2 µM (active)
14,CCCCNC(=O)C1CCC(CNS(=O)(=O)c2ccc(NC(C)=O)cc2)CC1 (stereo not drawn),inactive
15,C=CCn1c(=O)c(C(=O)Nc2ncccc2O)c(O)c2ccccc21,inactive
16,CC(=O)OC1=C(C(C)=O)N(Cc2ccccc2)S(=O)(=O)c2ccccc21,inactive
17,C=CCN1C(=O)C(Cc2cccc(Cl)c2)S/C1=N/N=C/c1ccco1 (stereo not drawn),inactive
18,COc1ccc(C(=O)Nc2ccc(-n3nncc3C(C)(C)C)cc2)cc1,inactive
19,CCC(=O)N1c2ccccc2CC1C(=O)N1CCN(c2ccccc2F)CC1 (stereo not drawn),inactive
20,Clc1ccccc1SCc1nc2ccccc2[nH]1,13.5 µM (active)
21,O=C(Nc1ccc(S(=O)(=O)Nc2nccs2)cc1)c1cccc(S(=O)(=O)N2CCOCC2)c1,inactive
22,S=C(NNC(=S)NC1CC2CCC1C2)NC1CC2C=CC1C2 (stereo not drawn),inactive
23,COc1ccc(NC(=O)C2CCCN(S(=O)(=O)c3c(C)[nH]c(=O)[nH]c3=O)C2)c(OC)c1 (stereo not drawn),inactive
24,CCn1c(COc2c(C)cccc2C)nnc1SCc1nc2ccccc2c(=O)[nH]1,inactive
25,Cc1ccc(CNC(=O)Cc2cn(C)c3ccccc23)cc1,15.1 µM (active)
26,O=C(CC1C(=O)N(c2ccccc2)C(=O)N1CCc1cccs1)Nc1ccc(F)cc1 (stereo not drawn),inactive

row,Compound,Potency
1,CCC(=O)N1CCc2cc(CNS(=O)(=O)c3ccc(Br)s3)ccc21,inactive
2,COc1ccccc1C(=O)Nc1ccc(OCc2nnc3c4ccccc4c(C)nn23)cc1,4.26 µM (active)
3,CCC(=O)Nc1cccc(C2=NOC3(C2)C[C@@H](C(N)=O)N(C(=O)c2cc([N+](=O)[O-])cc([N+](=O)[O-])c2C)C3)c1 (stereo partly drawn),inactive
4,Cc1cc(C(=O)N/N=C/c2ccccc2[N+](=O)[O-])c(C)o1,16.9 µM (active)
5,O=C(/C=C/c1ccc2c(c1)OCO2)NCc1cn2cc(Cl)ccc2n1,inactive
6,COc1cccc(CN(C)C(=O)CC23CC4CC(CC(C4)C2)C3)c1OC,inactive
7,COc1ccc(-c2csc(-c3cccs3)n2)cc1OC,23.9 µM (active)
8,C/C(=N\Nc1cccc(C(=O)O)c1)c1ccc2c(c1)Nc1ccccc1S2,7.57 µM (active)
9,CCOC(=O)c1c(S(=O)(=O)NCC(=O)Nc2ccc(Cl)c(C(F)(F)F)c2)c(C)n(C)c1C,inactive
10,C/C(N)=C(/C#N)C(=O)COC(=O)C1=NN(c2ccccc2)C(=O)CC1,inactive
11,COc1ccc(CCNC(=O)CCc2ccccc2O)cc1OC,inactive
12,COc1ccccc1CNC(=O)c1ccc(-n2c(C)cc3c2CCCC3)cc1,inactive
13,O=C(COC(=O)c1ccccc1Cl)NC1CCCCCCC1,12 µM (active)
14,COc1cc(C(=O)N2CCN(C(=O)COc3cccc(C)c3)CC2)cc(OC)c1OC,inactive
15,O=C(CN1CCN(Cc2ccc(Cl)cc2)C1=O)NCc1ccc(F)cc1,inactive
16,c1ccc2sc(NN=C3CCCC3)nc2c1,2.69 µM (active)
17,COc1ccc(CNC(=O)Cn2nnc(-c3ccccc3F)n2)cc1,inactive
18,CCOC(=O)c1ccc(-c2ccc(/C=C(\C#N)C(=O)Nc3ccc(OCC)cc3)o2)cc1,inactive
19,Cc1ccc(C)c2sc(NC(=O)c3ccc(S(=O)(=O)N4CCCC4)cc3)nc12,inactive
20,Cc1ccc2nc(Nc3ccccc3O)nc(-c3ccccc3)c2c1,inactive
21,COc1ccc(-n2nnc(-c3nsc(NC(=O)c4ccc(C)c(C)c4)n3)c2C)cc1Cl,inactive
22,CCc1nn(CC(=O)Nc2cccc(C)c2C)c(=O)c2cc3sccc3n12,inactive
23,Cc1ccccc1-c1nc(SCC(=O)N(C)c2ccccc2)c2c(=O)n(C)c(=O)n(C)c2n1,inactive
24,Cc1ccc(NC(=S)NC2CCCC2)cc1,10.7 µM (active)
25,COc1ccc2cc(C(=O)C3CCCN(C(=O)c4sc(C)nc4C)C3)ccc2c1 (stereo not drawn),inactive
